Assay results: PubChem BioAssay (NCATS)
Inconclusive results are not listed. Activity calls are given as the source filed them. Calls follow the shape of the dose curve; as a rule, active = well fitted curve in the direction sought with a large enough effect; inconclusive = small, poorly fitted or top-dose-only effect, or another doubt; inactive = no such curve, though single readings can be large; an effect the other way counts as inactive or inconclusive.

Experiments:
[1] = Primary redox qHTS assay for identification of artifact compounds. (AID 1845223)
Summary of the method: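 Redox-cycling detection via DTT (250 uM final) oxidation coupled to Amplex Red (25 uM)/HRP (250 mU/mL) in HBSS. 15 min preincubation plus 30 min after DTT, room temperature. Ex/Em 525/598 nm; 4-parameter Hill fit against DMSO and 10 uM DA3003.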

[2] = Quantitative High-Throughput drug screen in 47 multiple myeloma cell lines against the NCATS MIPE library collection: FR4_PLB cell viability assay (AID 1918924; also: nearly all actives have a fitted effect of over 35% in size; also: potency is read from the fitted curve at half-maximal effect)
Summary of the method: (§1)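 Relative luminescence from CellTiter-Glo served as the viability signal, referenced to DMSO-treated (100%) and cell-free medium (0%) controls. Treatment lasted 48 hours at 37C with 500 cells per well.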

[3] = Quantitative High-Throughput drug screen in 47 multiple myeloma cell lines against the NCATS MIPE library collection: Delta47_JCRB cell viability assay (AID 1918925; also: nearly all actives have a fitted effect of over 45% in size; also: potency is read from the fitted curve at half-maximal effect)
Summary of the method: (§2)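 Viability readout: CellTiter-Glo luminescence following 5 min room-temperature incubation with reagent. Prior exposure: 48 h, 37C, humidified 5% CO2, 500 cells per well.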

[4] = Quantitative High-Throughput drug screen in 47 multiple myeloma cell lines against the NCATS MIPE library collection: EJM_DSMZ cell viability assay (AID 1918926; also: nearly all actives have a fitted effect of over 30% in size; also: potency is read from the fitted curve at half-maximal effect)
Summary of the method: as §2

[5] = Quantitative High-Throughput drug screen in 47 multiple myeloma cell lines against the NCATS MIPE library collection: AMO1_DSMZ cell viability assay (AID 1918927; also: nearly all actives have a fitted effect of over 30% in size; also: potency is read from the fitted curve at half-maximal effect)
Summary of the method: as §2

[6] = Quantitative High-Throughput drug screen in 47 multiple myeloma cell lines against the NCATS MIPE library collection: ARP1_JJKsccF8 cell viability assay (AID 1918928; also: nearly all actives have a fitted effect of over 40% in size; also: potency is read from the fitted curve at half-maximal effect)
Summary of the method: (§3)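 Cell viability inhibition in this qHTS is measured via ATP content (CellTiter-Glo) after 48 h drug exposure at 37 °C. Wells hold 500 cells; DMSO-treated wells define 100% and medium-only wells 0%.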

[7] = Quantitative High-Throughput drug screen in 47 multiple myeloma cell lines against the NCATS MIPE library collection: ARD_JJKsccE7 cell viability assay (AID 1918929; also: potency is read from the fitted curve at half-maximal effect)
Summary of the method: as §2

[8] = Quantitative High-Throughput drug screen in 47 multiple myeloma cell lines against the NCATS MIPE library collection: Karpas620_DSMZ cell viability assay (AID 1918959); also: nearly all actives have a fitted effect of over 30% in size; also: potency is read from the fitted curve at half-maximal effect
Summary of the method: as §1

[9] = Quantitative High-Throughput drug screen in 47 multiple myeloma cell lines against the NCATS MIPE library collection: KMM1_JCRB cell viability assay (AID 1918960); also: nearly all actives have a fitted effect of over 30% in size; also: potency is read from the fitted curve at half-maximal effect
Summary of the method: as §3

[10] = Quantitative High-Throughput drug screen in 47 multiple myeloma cell lines against the NCATS MIPE library collection: Karpas417_ECACC cell viability assay (AID 1918961); conditions: Karpas417 myeloma viability, CellTiter-Glo ATP luminescence, 48 h; also: potency is read from the fitted curve at half-maximal effect
Summary of the method: as §1

[11] = Quantitative High-Throughput drug screen in 47 multiple myeloma cell lines against the NCATS MIPE library collection: KHM11_PLB cell viability assay (AID 1918962); conditions: KHM11 myeloma cell viability, CellTiter-Glo ATP luminescence, 48 h; also: potency is read from the fitted curve at half-maximal effect; nearly all actives have a fitted effect of over 35% in size
Summary of the method: as §1

[12] = Quantitative High-Throughput drug screen in 47 multiple myeloma cell lines against the NCATS MIPE library collection: JIM3_ECACC cell viability assay (AID 1918963; also: nearly all actives have a fitted effect of over 35% in size; also: potency is read from the fitted curve at half-maximal effect)
Summary of the method: as §1

[13] = Quantitative High-Throughput drug screen in 47 multiple myeloma cell lines against the NCATS MIPE library collection: JIM1_ECACC cell viability assay (AID 1918964; also: potency is read from the fitted curve at half-maximal effect)
Summary of the method: as §2

[14] = Quantitative High-Throughput drug screen in 47 multiple myeloma cell lines against the NCATS MIPE library collection: INA6_PLB cell viability assay (AID 1918965; also: potency is read from the fitted curve at half-maximal effect; nearly all actives have a fitted effect of over 55% in size); conditions: INA6 myeloma viability, CellTiter-Glo ATP luminescence, 48 h
Summary of the method: as §1

[15] = Quantitative High-Throughput drug screen in 47 multiple myeloma cell lines against the NCATS MIPE library collection: JJN3_DSMZ cell viability assay (AID 1918966; also: nearly all actives have a fitted effect of over 50% in size; also: potency is read from the fitted curve at half-maximal effect)
Summary of the method: as §2

[16] = Quantitative High-Throughput drug screen in 47 multiple myeloma cell lines against the NCATS MIPE library collection: H1112_PLB cell viability assay (AID 1918967; also: nearly all actives have a fitted effect of over 30% in size; also: potency is read from the fitted curve at half-maximal effect)
Summary of the method: as §2

[17] = Quantitative High-Throughput drug screen in 47 multiple myeloma cell lines against the NCATS MIPE library collection: Karpas25_ECACC cell viability assay (AID 1918968; also: potency is read from the fitted curve at half-maximal effect; nearly all actives have a fitted effect of over 35% in size); conditions: Karpas25 myeloma viability, CellTiter-Glo ATP, 48 h
Summary of the method: as §2

[18] = Quantitative High-Throughput drug screen in 47 multiple myeloma cell lines against the NCATS MIPE library collection: KMS27_JCRB cell viability assay (AID 1918970); also: nearly all actives have a fitted effect of over 30% in size; also: potency is read from the fitted curve at half-maximal effect
Summary of the method: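 KMS27_JCRB myeloma cells, 500 per well, exposed 48 h at 37 C, 5% CO2 to MIPE 4.0 compounds. Viability from ATP by CellTiter-Glo luminescence, normalized to DMSO (100%) and medium-only (0%) wells.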

[19] = Quantitative High-Throughput drug screen in 47 multiple myeloma cell lines against the NCATS MIPE library collection: KMS12BM_JCRB cell viability assay (AID 1918971); also: nearly all actives have a fitted effect of over 35% in size; also: potency is read from the fitted curve at half-maximal effect
Summary of the method: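 Myeloma cell lines, 500 cells per well, exposed to MIPE 4.0 library compounds for 48 h at 37C, 5% CO2. Viability from ATP by CellTiter-Glo luminescence; normalised to DMSO (100%) and media-only (0%) wells.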

[20] = Quantitative High-Throughput drug screen in 47 multiple myeloma cell lines against the NCATS MIPE library collection: KMS12PE_JCRB cell viability assay (AID 1918972); also: nearly all actives have a fitted effect of over 30% in size; also: potency is read from the fitted curve at half-maximal effect; as to viability: series mostly up to about 46 µM
Summary of the method: as §1

Measured: Potency

CCOC(=O)c1cncn1C(C)c1ccccc1 (centres undefined)
inactive: [1]

C[C@@H]1C[C@@H]([C@H](O)CC2CC(=O)NC(=O)C2)C(=O)[C@@H](C)C1
active: [2] 743 nM | [3] 743 nM | [4] 3320 nM | [5] 469 nM | [6] 52.6 nM | [7] 166 nM | [8] 662 nM | [9] 209 nM | [10] 469 nM | [11] 372 nM | [12] 418 nM | [13] 148 nM | [14] 118 nM | [15] 187 nM | [16] 1050 nM | [17] 1050 nM | [18] 1050 nM | [19] 209 nM | [20] 418 nM

O=C(O)c1nn(Cc2ccc(Cl)cc2Cl)c2ccccc12
inactive: [4] | [6] | [7] | [12] | [13] | [15] | [16] | [18] | [20]

CCCOC(=O)Cc1ccc(OCC(=O)N(CC)CC)c(OC)c1
inactive: [1]

CCCC[N+]1(C)[C@@H]2CC(OC(=O)[C@H](CO)c3ccccc3)C[C@H]1[C@@H]1O[C@@H]12 (some centres undefined)
inactive: [1]

COC(=O)C1=CCCN(C)C1
inactive: [2] | [3] | [4] | [6] | [8] | [9] | [12] | [16] | [19] | [20]
active: [17] 5900 nM | [18] 3 nM

O=C(N[C@@H]1N=C(c2ccccc2F)c2cccc3c2N(CC3)C1=O)c1cc2ccccc2[nH]1
inactive: [1]

C[C@]12CC[C@H](O)CC1=CC[C@@H]1[C@@H]2CC[C@]2(C)C(=O)CC[C@@H]12
inactive: [1]

Cc1nnc2n1-c1sc(CCc3ccc(CC(C)C)cc3)cc1C(c1ccccc1Cl)=NC2C (centres undefined)
inactive: [1]

CCOC(=O)NC(C)(C)Cc1ccc(Cl)cc1
inactive: [1]

COc1ccc(C(=O)N2CCCC2=O)cc1
active: [9] 1870 nM | [13] 3320 nM | [17] 935 nM
inactive: [2] | [4] | [5] | [8] | [12] | [15] | [16] | [19] | [20]

O=C(N[C@H]1N=C(c2ccccc2F)c2cccc3c2N(CC3)C1=O)c1cc2ccccc2[nH]1
inactive: [1]

CC[C@H]1C[C@H]2[C@@H]3CCC4=CC(=O)CC[C@@H]4[C@H]3CC[C@]2(C)[C@H]1O
inactive: [1]

O=C(O)CCCCCCNC1c2ccccc2CCc2ccccc21
inactive: [1]

CCCCC1C(=O)NC(=O)N(C2CCCCC2)C1=O (centres undefined)
inactive: [1]

CCOC(=O)c1ncn2c1CN(C)C(=O)c1c(I)cccc1-2
inactive: [1]
